Screens: PubChem, several laboratories
esBAF inh – inhibitors of esBAF chromatin remodeling in mouse ES cells; Bmi1-luciferase knock-in reporter, 24 h; 100% = twice the neutral-well signal; reporter increase, % at 12.5 µM; 350,000 tested, 2% active; AID 602393; in the data active = activation above about 40%;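 also: 0% = median of the plate's neutral control wells and 100% = double that signal; a rise in the Bmi1 reporter signal indicates esBAF inhibition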
NR3A LBD binder – modulates the human NR3A ligand-binding domain. NR3A LBD differential scanning fluorimetry, Tm shift; 0% = protein alone, 100% = glycine-bound protein. 340,000 tested, 2.5% active. AID 1259313. Tm shift relative to glycine control, % at 25 µM;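 active = melting temperature shift of at least 10% of the positive control shift, at one fixed dose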
NadD block – inhibitors of Staphylococcus aureus NadD; purified NadD enzyme, colorimetric absorbance read-out; inhibition, % at 20 µM; 360,000 tested, 0.78% active; AID 602399; in the data active = inhibition above about 26%
Vif inh – blocks HIV Vif function | HEK293T cells, Vif self-association by quenched fluorescence, imaging, 24 h | inhibition, % at 7.49 µM | 340,000 tested, 0.35% active | AID 602346; in the data active = inhibition above about 50%, passing the limit was not always enough
SMARCA2 act – increases SMARCA2 function in MMTV reporter cells; MG213 cells, MMTV-luciferase reporter, dexamethasone, overnight; activation, % at 9.1 µM; 370,000 tested, 1% active; in the data active = activation above about 7.8%;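 also: 0% = vehicle wells and 100% = reference activator wells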
SKN-1 inh – blocks SKN-1 activity in C. elegans | C. elegans VP596 Pgst-4::GFP/RFP ratio, acrylamide-induced, 24 h | inhibition, % at 21.8 µM | 360,000 tested, 0.49% active;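 active = interference check ratio from 0.5 to 1.5 plus GFP to RFP signal ratio inhibition reaching or exceeding a fixed threshold, cut at about 30% in these data, passing the limit was not always enough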
SMARCA2 act conf – SMARCA2 activation, confirmation screen | shares compounds with SMARCA2 act | 3,500 tested, 30% active | MG213 cells, MMTV-luciferase with dexamethasone, luminescence, overnight; MG213 cells expressing E1A, Rb sequestered; DMSO wells 0%, reference activator 100% | activation, % at 9.1 µM;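 active = activation above its plate's cutoff, the mean activation of tested wells plus 3 SD, cut at about 7.9% in these data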
VP16 Luc act – activates GAL4-VP16 luciferase, flagging SMARCA2 activator hits; shares compounds with SMARCA2 act; HEK293 GAL4-VP16 pG5luc reporter, luciferase luminescence; scaled: DMSO wells 0%, SAHA wells 100%; activation, % at 9.1 µM; 3,500 tested, 41% active; AID 686939;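 active = activation above the solvent-only control well mean plus 3 SD, averaged across control plates, cut at about 5.2% in these data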
Starred values were filed as active, the others as inactive; ? = inconclusive; / = no result given. Rows were chosen to be rich in hits. Some 5.2% of all compounds tested hit in one or more screens of this group.

SMILES	esBAF inh	NR3A LBD binder	NadD block	Vif inh	SMARCA2 act	SKN-1 inh	SMARCA2 act conf	VP16 Luc act
O=C(Nc1ccc(NC(=O)c2ccc(S(=O)(=O)c3ccccc3)cc2)cc1)c1ccccc1	-1.2	-3.0	15.7	-13.3	0.9	2.2	/	/
O=C(Nc1nc2c(s1)CN(Cc1ccccc1)CC2)C1CCC1	20.5	-2.1	7.8	-3.4	1.0	22.1	/	/
COc1ccc(NC(=O)CSc2c3c(nc4cc(Cl)ccc24)CCCC3)cc1OC	/	14.0*	4.8	-2.5	9.4*	4.0	2.9	1.0
COc1ccc(C(=O)Nc2ccc3c(c2)OCCO3)c(OC)c1	0.0	/	-2.5	/	14.0*	4.1	6.9	14.3*
Cc1ccc(NC(=S)NNc2ccc(C(=O)O)cc2[N+](=O)[O-])cc1C	/	-3.8	-2.3	8.3	2.1	-15.8	/	/
CCOC(=O)C(=CNCC(=O)O)C(=O)OCC	-1.0	1.3	-1.0	4.3	11.1*	-2.1	-1.8	-0.3
CC(=O)Nc1ccc(C(=O)N/N=C/C2CC3C=CC2C3)cc1 (centres undefined)	/	0.2	-4.3	3.8	-1.6	6.3	/	/
Nc1cccc(O)c1	-9.1	1.6	-2.3	-0.7	9.7*	12.6	4.7	0.7
CCCCC(CCC(=O)O)(C(=O)OCC)c1csc(Nc2ccccc2)n1 (centres undefined)	-5.2	1.2	5.3	15.5	/	-11.3	/	/
Nn1c(SCc2ccccc2)nc2ccccc21	54.2*	0.2	-5.0	-11.2	11.5*	-2.7	8.8*	14.1*
CCN(CC)CCN(C(=O)CCS(=O)(=O)c1ccccc1)c1nc2cc(OC)c(OC)cc2s1	-1.7	0.8	-1.0	-5.6	8.7*	16.0	-3.8	0.8
c1ccc2[nH]c(-c3ccncc3)nc2c1	/	-0.7	3.0	-15.7	9.5*	3.7	1.2	2.5
O=C(C[C@H]1CC[C@@H]2[C@H](COC[C@H](O)CN2C(=O)c2ccccc2F)O1)NCc1ccccc1	-7.0	/	/	/	/	/	/	/
CCN1CCN(c2cc(C)c3cc(NC(=S)N4CCOCC4)ccc3n2)CC1	/	0.2	-2.1	-3.4	3.3	8.8	/	/
COCc1cc(C)nc(N/N=C/c2ccc(Cl)c(Cl)c2)c1C#N	/	1.6	-8.6	2.9	8.3*	-6.9	-2.2	-0.3
CNC(=O)c1ncoc1-c1ccc(Cl)cc1	-2.9	-4.7	-4.2	-2.9	8.1*	9.0	-0.5	-0.1
O=C1c2cccc3cccc(c23)C(=O)N1CCN1CCN(CC(O)COCc2ccc(Cl)cc2)CC1 (centres undefined)	/	-2.8	-7.0	-12.2	8.7*	-2.0	8.5*	5.4*
COc1ccc(C(=O)NC(=S)NNC(=O)c2cnccn2)cc1	/	-0.7	-3.2	7.4	33.5*	-2.3	-2.9	0.9
CC(C)CNC(=O)C1c2ccccc2Oc2ccccc21	/	-2.0	-1.0	22.1	14.0*	-2.6	-1.1	0.7
COc1cccc2sc(Nc3nnc(-c4ccccc4Cl)o3)nc12	-4.3	-8.2	10.2	23.8	8.8*	-11.6	5.8	2.3
O=C(Nc1ccccc1F)c1csc([C@@H]2C[C@H](O)[C@@H](CO)O2)n1	5.0	/	-4.9	1.8	10.6*	8.4	-0.1	-1.4
CC(C)c1ccc(N(C(=O)c2ccco2)C(C(=O)NC2CCCC2)c2ccncc2)cc1 (centres undefined)	46.8*	-1.2	-4.1	3.7	8.0*	-0.5	3.0	2.5
O=C1c2ccccc2/C(=C\c2ccc(Br)nc2)N1c1ccccc1	/	/	/	/	0.2	/	/	/
C[C@@H]1CN([C@@H](C)CO)C(=O)c2cc(NS(=O)(=O)c3cn(C)cn3)ccc2O[C@@H]1CN(C)C(=O)Nc1ccc2c(c1)OCO2	-3.8	/	/	/	/	/	/	/
Cc1ccc(-c2noc(C3CCCCC3)n2)cc1	/	0.8	0.4	0.4	0.1	2.9	/	/
SMILES	esBAF inh	NR3A LBD binder	NadD block	Vif inh	SMARCA2 act	SKN-1 inh	SMARCA2 act conf	VP16 Luc act
Cc1ccc(C(=O)C=Cc2cccc(C)c2)cc1	38.6	1.5	-0.9	4.6	0.9	24.0	/	/
CN(C)/C=N/c1nc2ccc3c(c2s1)CCCC3	?	-0.9	2.0	-5.7	15.1*	22.9	17.5*	12.8*
C[C@@H]1CN([C@H](C)CO)C(=O)Cc2cc(NC(=O)Nc3ccccc3)ccc2O[C@@H]1CN(C)S(C)(=O)=O	-1.5	/	/	/	/	/	/	/
COc1cc2nc(C3CCC3)nc(N3CCN(c4ccccc4OC)CC3)c2cc1OC	/	-8.3	-8.8	8.9	9.4*	9.7	-2.2	0.5
C[C@H]1CCCCO[C@H](CN(C)S(=O)(=O)c2ccc(Cl)cc2)[C@@H](C)CN([C@@H](C)CO)C(=O)c2cc(NC(=O)Nc3cccc4ccccc34)ccc2O1	-3.4	/	/	/	/	/	/	/
COC(=O)CNC(=O)COC(=O)c1ccc(Cl)nc1	7.7	-2.7	2.1	-0.3	8.8*	-0.9	0.1	0.7
COC(=O)c1cc(NC(=O)c2ccc(-c3ccccc3)cc2)ccc1Cl	/	5.1	-10.1	-10.4	-2.2	4.3	/	/
COc1ccc(N/C(C)=C/C(=S)Nc2ccccc2)cc1	/	-1.1	5.6	/	11.5*	-6.3	2.6	1.9
CCCC(=O)Nc1ccc2c(c1)C(=O)N(C)[C@@H]1CC[C@@H](CC(=O)NCCc3ccccc3)O[C@@H]1CO2	1.4	/	/	/	/	/	/	/
COC(=O)Cn1c(=NC(=O)c2nc3ccccc3s2)sc2cc(S(C)(=O)=O)ccc21	/	/	/	/	2.4	/	/	/
CCCC(=O)Nc1nnc(-c2ccc3c(c2)OCCO3)o1	/	3.3	-5.1	-13.8	10.3*	4.9	6.1	4.2
O=c1oc2ccccc2cc1-c1nc(-c2cccs2)cs1	21.0	-6.1	-0.8	-1.6	7.0	-35.9	/	/
COc1cc(/C=N/NC(=O)CCn2c3ccccc3c3ccccc32)ccc1O	1.2	4.8	7.9	0.1	-2.6	11.7	/	/
Cc1ccc(NC(=O)NNC(=O)CN2C(=O)COc3ccccc32)cc1	6.4	-0.5	-1.6	-1.5	-4.5	-1.1	/	/
O=C([C@H]1[C@H](CO)[C@H]2Cn3c(ccc(-c4ccc(F)cc4)c3=O)[C@H]2N1Cc1cocn1)N1CCOCC1	-0.1	/	/	/	/	/	/	/
CCN(C)c1ccc(/C=N\n2nnnc2N)cc1	/	-0.9	1.2	36.3	12.3*	26.5	7.6	14.9*
COc1ccc(OCc2cccc(C(=O)Nc3ccc(CN4CCCCC4)cc3)c2)cc1	/	-9.7	-0.9	2.1	9.9*	8.9	9.4*	13.6*
CC(C)C#Cc1cnc2c(c1)C(=O)N([C@@H](C)CO)C[C@@H](C)[C@H](CN(C)C(=O)c1cccnc1)O2	10.8	/	/	/	/	/	/	/
